In the supplement of paper PMC7184167 one finds relative cell viability data, which are given here for 36 molecules.

Counter-ions that a name gives are not always drawn.

This experiment relates to replication-induced senescent mouse newborn dermal fibroblasts (NBF). The experiment in a line: relative cell viability of senescent cells (fraction); higher = less killing of senescent cells. The note with it: 1 µM; 3 days. Here is the method: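 Replication-induced senescent newborn mouse skin fibroblasts (NBFs) in 24-well plates were treated with a Selleck FDA-approved drug library at 1 µM for 3 days.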
For `CCC(C)(C)c1ccc(CC(C)CN2C[C@@H](C)O[C@@H](C)C2)cc1` (stereo partly specified) [Amorolfine HCl], the relative cell viability came to 1.09.
On to `C[C@@](Cc1ccc(O)c(O)c1)(NN)C(=O)O` [Carbidopa], for which the relative cell viability was 1.05.
`COc1nc(N)nc2c1ncn2[C@@H]1O[C@H](CO)[C@@H](O)[C@@H]1O` [Nelarabine] showed a relative cell viability of 1.08.
As for `COC(=O)[C@H](c1ccccc1Cl)N1CCc2sccc2C1` [Clopidogrel], the relative cell viability is 0.983.
The molecule `CCCc1cc(C(N)=S)ccn1` [Protionamide] displayed a relative cell viability of 1.02.
In turn, `Nc1ccc(S(=O)(=O)Nc2ncccn2)cc1` [Sulfadiazine] came in with a relative cell viability of 1.11.
`NS(=O)(=O)Cc1noc2ccccc12` [Zonisamide] registered a relative cell viability of 1.11.
Molecule `c1ccc2c(CC3=NCCN3)cccc2c1` [Naphazoline HCl] had a relative cell viability of 0.868.
`COc1ccccc1OCCNCC(O)COc1cccc2[nH]c3ccccc3c12` (stereo unspecified) [Carvedilol] yielded a relative cell viability of 1.14.
On to `CCCCC1C(=O)N(c2ccccc2)N(c2ccccc2)C1=O` [Phenylbutazone], for which the relative cell viability came to 0.899.
Under `CCN(CC)C(=S)SSC(=S)N(CC)CC` [Disulfiram] stands 1.13; under `CC(C)(C)c1cc(NC(=O)Nc2ccc(-c3cn4c(n3)sc3cc(OCCN5CCOCC5)ccc34)cc2)no1` [Quizartinib (AC220)], 0.955.
In the case of `Nc1ncnc2c1ncn2[C@@H]1O[C@H](CO)[C@@H](O)[C@H]1O` [Adenosine], the relative cell viability came to 0.937.
Under `Clc1cccc(Cl)c1NC1=NCCN1` [Clonidine HCl] stands 1.04.
For `CN(C)C/C=C/C(=O)Nc1cc2c(Nc3ccc(F)c(Cl)c3)ncnc2cc1O[C@H]1CCOC1` [Afatinib (BIBW2992)] the value was 0.539; for `O=c1[nH]c(=O)n([C@H]2C[C@H](O)[C@@H](CO)O2)cc1I` [Idoxuridine], 0.949.
For the molecule `C#CCC(Cc1cnc2nc(N)nc(N)c2n1)c1ccc(C(=O)N[C@@H](CCC(=O)O)C(=O)O)cc1` (stereo partly specified) [Pralatrexate], the relative cell viability stood at 0.863.
Molecule `COc1ccc(C2CNC(=O)C2)cc1OC1CCCC1` (stereo unspecified) [Rolipram] gave a relative cell viability of 1.07.
In turn, `Cc1ccc(NC(=O)C2(c3ccc4c(c3)OC(F)(F)O4)CC2)nc1-c1cccc(C(=O)O)c1` [VX-809 (Lumacaftor)] registered a relative cell viability of 0.838.
Molecule `O=NN(CCCl)C(=O)NC1CCCCC1` [Lomustine] came in with a relative cell viability of 1.02.
`CO[C@H]1/C=C/O[C@@]2(C)Oc3c(C)c(O)c4c(O)c(c5c(nc6cc(C)ccn65)c4c3C2=O)NC(=O)/C(C)=C\C=C\[C@H](C)[C@H](O)[C@@H](C)[C@@H](O)[C@@H](C)[C@H](OC(C)=O)[C@@H]1C` [Rifaximin]: the relative cell viability is 0.971.
In turn, `CS(=O)(=O)N1CCN(Cc2cc3nc(-c4cccc5[nH]ncc45)nc(N4CCOCC4)c3s2)CC1` [Pictilisib (GDC-0941)] displayed a relative cell viability of 0.681.
On to `COc1cc(Nc2ncc3c(n2)-c2ccc(Cl)cc2C(c2c(F)cccc2OC)=NC3)ccc1C(=O)O` [Alisertib (MLN8237)], for which the relative cell viability was found to be 0.0819.
Turning to `COc1cc2nc(N(C)CCCNC(=O)C3CCCO3)nc(N)c2cc1OC` (stereo unspecified) [Alfuzosin HCl], the relative cell viability came out at 0.96.
Molecule `CCOC(=O)C1=C(COCCN)NC(C)=C(C(=O)OC)C1c1ccccc1Cl` (stereo unspecified) [Amlodipine Besylate] registered a relative cell viability of 0.987.
Molecule `Nc1cccc2c1C(=O)N(C1CCC(=O)NC1=O)C2=O` (stereo unspecified) [Pomalidomide] displayed a relative cell viability of 1.19.
`CC(C)[N+]1(C)[C@@H]2CC[C@H]1C[C@@H](OC(=O)C(CO)c1ccccc1)C2` (stereo partly specified) [Ipratropium Bromide] came in with a relative cell viability of 0.902.
On to `CNC(=O)c1cc(Oc2ccc(NC(=O)Nc3ccc(Cl)c(C(F)(F)F)c3)c(F)c2)ccn1` [Regorafenib (BAY 73-4506)], for which the relative cell viability worked out at 0.958.
For the molecule `O=C(O)c1cccnc1` [Nicotinic Acid], the relative cell viability worked out at 0.937.
As to `O=C1[C@H](CC[C@H](O)c2ccc(F)cc2)[C@@H](c2ccc(O)cc2)N1c1ccc(F)cc1` [Ezetimibe], the relative cell viability worked out at 0.901.
For `O=C(O)/C=C/c1ccc(Cn2ccnc2)cc1` [Ozagrel] the value was 1.02; for `COc1ccc(Cl)cc1C(=O)NCCc1ccc(S(=O)(=O)NC(=O)NC2CCCCC2)cc1` [Glyburide (Glibenclamide)], 1.02.
`Cc1nc2n(c(=O)c1CCN1CCC(c3noc4cc(F)ccc34)CC1)CCCC2O` (stereo unspecified) [Paliperidone] yielded a relative cell viability of 1.04.
For the molecule `COc1ccccc1OCC(O)CN1CCN(CC(=O)Nc2c(C)cccc2C)CC1` (stereo unspecified) [Ranolazine 2HCl], the relative cell viability came to 0.773.
`O=C(c1cc(Cc2n[nH]c(=O)c3ccccc23)ccc1F)N1CCN(C(=O)C2CC2)CC1` gave a relative cell viability of 1.09.
As to `CCCC(CCC)C(=O)O` [Valproic acid sodium salt (Sodium valproate)], the relative cell viability stood at 1.11.
